# Sampled rows, rich in hits. Any-hit rate of the full collection: about 3.6%.
# mHTT CaM bind – inhibitors of human mutant huntingtin-calmodulin interaction; P42858; inhibition, % at 15 µM; 190,000 compounds, 3.6% hits; AlphaScreen His-mHTT/GST-CaM binding, luminescence;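 also: 0% = both proteins with DMSO and 100% = one protein alone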
# Pf apPOL block – Pf-apPOL DNA polymerase inhibition; inhibition, % at 10 µM; 210,000 compounds, 0.25% hits; Recombinant Pf-apPOL, molecular beacon fluorescence, 1.5 h
# * = called active by the depositor; . = no result shown. Rule as the data show it: active = inhibition above about 50%; inactive = the rest.
SMILES,mHTT CaM bind,Pf apPOL block
O=c1[nH]c2ccc(Br)cc2c(-c2ccccc2)c1CN1CCCCC1,100*,-3
COc1ccc(OC)c(C2NC(C(=O)O)CS2)c1 (stereo unspecified),46,-7
Cc1cccc(C(=O)N2CCc3c(c(C(=O)NCc4ccc5c(c4)OCO5)nn3C)C2)c1,62*,-8
CC(C)(C)C1CCC2(CC1)NN=C(c1ccccc1)S2 (stereo unspecified),-33,-1
Cc1cc(C)nc(SCCCn2c(=O)[nH]c3ccccc32)n1,18,-2
N#Cc1ccc(-c2ccco2)[nH]c1=O,.,33
O=C(Nc1nc2ccccc2n1CCN1CCCCC1)c1ccccc1,34,-3
O=C(c1ccccc1)N1CCCC2(CC(c3cccnc3)=CO2)C1 (stereo unspecified),97*,-10
CCn1cc(Cn2cc(NC(=O)CCn3nc(C(F)(F)F)c(Cl)c3C)cn2)cn1,0,.
Cc1nc2c(C(=O)NCCc3ccc(Cl)cc3)c[nH]n2c(=O)c1Cc1ccccc1F,74*,-3
Cc1cc(/C=C2\NC(=O)N(Cc3ccc(Cl)cc3)C2=O)c(C)n1-c1ccc(C#N)cc1,51*,-4
CCOc1ccccc1NC(=O)CC1Nc2cc(C)c(C)cc2NC1=O (stereo unspecified),21,5
O=C(Cc1ccccc1)Nc1ccccc1NC(=O)Cc1ccccc1,2,-7
COc1cccc2c(Nc3cccc(C(F)(F)F)c3)cc(C)nc12,12,-52
Cc1ccc2[nH]c3nc(NN)nnc3c2c1,47,-6
CN1CCC(N(C)C(=O)c2cc3c(-c4ccccc4)nn(-c4ccccc4)c3s2)CC1,100*,-1
C=CCn1c(CSc2ccccc2[N+](=O)[O-])n[nH]c1=S,.,60*
Cc1cc(C)c(C#N)c(SCC(=O)c2ccc(Br)cc2)n1,-3,-3
O=S(=O)(c1ccccc1)N1CCN(C2c3ccccc3-c3ccccc32)CC1,.,0
O=[N+]([O-])c1cccc(Nc2nc(-c3ccncc3)cs2)c1,2,0
N#Cc1c(NC(=O)/C=C/C(=O)O)sc2c1CCC2,-1,.
Cc1nn(-c2ccc(C(=O)N3CCN(c4ccccn4)CC3)cc2)c2c1C(=O)CCC2,13,1
Cc1ccc(S(=O)(=O)N=C2C=C(Nc3cccc(C)c3)C(=O)c3ccccc32)cc1,82*,-2
c1csc(C2Nc3ccccc3-c3nc4ccccc4n32)c1 (stereo unspecified),-16,-6
Cc1cccc(-c2nnc(C)c(N3CCC(C)CC3)n2)c1,42,-1
SMILES,mHTT CaM bind,Pf apPOL block
CC1=NN(c2ccccc2)C(=O)/C1=C/c1ccc(N(C)C)cc1,42,-7
Cc1cccc(NC(=O)CN2C(=O)C(c3ccc(F)cc3)=NC23CCCCCC3)c1,-12,-2
CCCn1cc2c3c(cccc31)CN(C(=O)c1ccccc1)CC2,70*,-3
COc1cc2c(cc1NC(=O)c1ccoc1C)oc1ccccc12,-6,-1
CC1C(=O)N2CCCc3cc(NC(=O)C(=O)NCc4ccc5c(c4)OCO5)cc1c32 (stereo unspecified),25,4
C[C@H]1[C@@H]2C[C@H]([C@H]3CCCCN31)[C@H](OC(=O)Nc1ccc(F)cc1)C2,-10,-6
COc1ccc(OC)c(Nc2ncc3c(n2)CCN(Cc2ccc(N(C)C)cc2)C3)c1,11,-1
Cc1ccccc1S(=O)(=O)N1CCC(CN2CCC(C)CC2)CC1,-4,1
C[C@@H](c1ccccc1)N1C[C@H](COCc2ccccc2)Oc2cc(N3CC[C@@H](N(C)C)C3)ccc2S1(=O)=O,100*,-5
C=C1CCN([C@@H](CC(C)C)C(=O)NCc2ccc(Cl)c(Cl)c2)S(=O)(=O)c2ccccc21,99*,-1
CC(=O)N1CCN(CC(=O)N2N=C(c3ccccc3)CC2c2ccccc2)CC1 (stereo unspecified),4,-1
CC1=NOC(=O)/C1=C/c1ccc(N2CCOCC2)cc1,16,5
COc1ccc(NC2=CC(=NS(=O)(=O)c3ccc(Cl)cc3)c3ccccc3C2=O)cc1,35,0
CC1CCCN(C(=O)COc2ccc(Cl)cc2)C1 (stereo unspecified),-9,-5
CC(C)(C)C(=O)N1CCCC(c2ccnc(Nc3cccc(F)c3)n2)C1 (stereo unspecified),78*,-3
CC(=O)Oc1cc(C(=O)N(c2ccc(C)cc2)C2C=CS(=O)(=O)C2)cc(OC(C)=O)c1OC(C)=O (stereo unspecified),96*,90*
O=C(NC(c1ccccc1)c1ccccc1)c1cccnc1,-5,3
CCOC(=O)CNC(=O)N1CCc2nc(-c3ccc(F)cc3)ncc2C1,-5,-5
N#Cc1ccc(/C=C2/SC(=Nc3ccccc3Cl)NC2=O)cc1,35,2
O=c1[nH]c(Sc2c([N+](=O)[O-])cc(Br)c3nsnc23)nc2ccccc12,25,-2
